Records with an inconclusive call do not appear. Entries that show only a call come without a potency. Calls of active or inactive are those of the source. Calls follow the shape of the dose curve; as a rule, active = well fitted inhibition curve with a large enough effect; inconclusive = small, poorly fitted or top-dose-only effect; inactive = flat fitted curve, though single readings scatter. Where a SMILES comes first, the peptide text is derived from it. The star is where a group is joined. AMC = Cc1cc(=O)oc2cc(N*)ccc12; Cbz = O=C(OCc1ccccc1)*
Potency is read from the fitted curve at half-maximal effect.

Chain of Phospholipid hydroperoxide glutathione peroxidase GPX4 (Homo sapiens) (P36969 whole entry, looked up): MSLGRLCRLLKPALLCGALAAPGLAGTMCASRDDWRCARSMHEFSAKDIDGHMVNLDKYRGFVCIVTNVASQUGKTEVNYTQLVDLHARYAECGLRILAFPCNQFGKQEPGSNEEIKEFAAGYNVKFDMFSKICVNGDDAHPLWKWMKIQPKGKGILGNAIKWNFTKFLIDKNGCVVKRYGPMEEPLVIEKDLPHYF

In the assay the target is Phospholipid hydroperoxide glutathione peroxidase GPX4 (Homo sapiens) (UniProt P36969). Nature of the assay: Primary qHTS Assay for Inhibitors of Recombinant Selenoprotein Glutathione Peroxidase 4 (GPX4) (AID 1845192). Also: nearly all actives have a fitted effect of over 65% in size. Particulars: recombinant GPX4, GR-coupled NADPH fluorescence, 15 min; series mostly up to 27.8 µM. An excerpt:
Assay Provider: Elias S.J. Arner MD PhD.
Department of Medical Biochemistry and Biophysics
Karolinska Institutet, Solna, Stockholm, Sweden
Selenoprotein glutathione peroxidases (GPX), like the ubiquitously expressed GPX1 and the ferroptosis modulator GPX4, enact their antioxidant activities by reducing hydroperoxides using glutathione. […] GPX1 and GPX4 inhibitors have thus shown promise as anti-cancer agents. Existing inhibitors are often promiscuous, or modulate GPX activity only indirectly, so novel direct inhibitors identified through screening against GPX1 and GPX4 could be valuable. Here, we developed optimized glutathione reductase (GR)-coupled GPX assays for the biochemical high-throughput screen (HTS) of almost 12,000 compounds with known mechanisms of action. Initial hits were triaged using a GR counter-screen, assessed for isoform specificity using a separate GPX2 assay, and were assessed for general selenocysteine-targeting activity using a thioredoxin reductase (TXNRD1) assay. With this suite of assays, we identified novel GPX1/GPX2- and GPX4-specific inhibitors and can here present a validated pipeline for future discovery research for selenoprotein-targeting agents.
SEQUENCE No. (e.g., 1, 2, 3, etc.); […] (e.g., Cells, Incubation, Reagent, etc.); VALUE; DESCRIPTION.
1; Reagent 1; 3 uL; 333.33 nM GPx4 enzyme or no enzyme control in 1536-well, black, solid Greiner assay plate.
2; Compound; 25 nL; Kalypsis pin tool (Wako USA) equipped with a 1536-well pin head.
3; Incubation; 30 min; room temperature.
4; Reagent 2; 1 uL; 500 nM GR, 5 mM GSH, 2.5 mM NADPH solution
5; Reagent 3; 1 uL; 2.5 mM CHP in 50% EtOH.
6; Detection; Fluorescence; ViewLux microplate reader, excitation 340 nm and emission 450 nm.
7; Incubation; 15 min; room temperature.
8; Detection; Fluorescence; ViewLux microplate reader, excitation 340 nm and emission 450 nm.
NOTES (numbers refer to Sequence numbers above)
1. 3 µL of 333.33 nM GPX4 and 0.016% BSA in assay buffer (50 mM Tris-HCl, 2 mM EDTA (pH 7.5), 150 mM NaCl) was added to columns 3-48 of 1536-well plates using a BioRAPTR Flying Reagent Dispenser (Let's Go Robotics (LGR), Carlsbad, CA). A no-enzyme control (0.01% BSA in TES assay buffer) was added to columns 1-2.
2. 25 nL, library and DMSO controls were added to each well with a pin tool (Kalypsys).
3. The assay plates were incubated for 30 minutes at room temperature.
4. 1 µL of master mix (500 nM glutathione reductase (GR), 5 mM reduced glutathione (GSH), 2.5 mM NADPH in assay buffer) was added.
5. 1 µL of cumene hydroperoxide (CHP) ([2.5 mM] in 50% EtOH) was then added within 5 minutes to initiate the reaction. Final concentrations were: 200 nM GPX4, 1 mM GSH, 0.5 mM CHP, 0.5 mM NADPH, 100 nM GR, 0.01% BSA.
6. Initial fluorescence readout (t=0) at 340/450 nm was measured using a ViewLux multimodal detector (PerkinElmer, Waltham, MA).
8. Endpoint fluorescence readout (t=15) at 340/450 nm was measured 15 min after room temperature incubation.
For orientation: Quantitative high-throughput screening tests each substance at several concentrations.
Take `CC(=O)OCC1OC(O[C@H]2CC[C@@]3(C)C(CC[C@]4(C)C3CC=C3[C@@H]5CC(C)(C)CC[C@]5(C(=O)O)CC[C@]34C)[C@]2(C)CO)C(O)C(O)C1OC1OC(C)C(O)C(OC2OCC(O)C(O)C2O)C1O` (stereo not given in full): the Potency result is “inactive”.

With `CCCC/C=C\CCCCCc1cc(=O)c2ccccc2n1C`, the Potency result is “inactive”.

Turning to `C/C=C(\C)C(=O)OC1C2(O)CC3=C4CC(=O)OC(c5ccoc5)C4(C)CCC3C(C)(C2=O)C(C(OC(C)=O)C(=O)OC)C1(C)C` (stereo not given), the Potency entry was “inactive”.

In the case of `COC(=O)C(CC1(O)c2ccccc2N2C(=O)C(C)(C)N(O)C21)n1cnc2ccccc2c1=O` (stereo not given), the Potency entry was “inactive”.

As to `O=C1NC(=O)/C(=C/c2cccc(C(F)(F)F)c2)S1`, the Potency result is “inactive”.

As for `O=C(O)c1ccc(NC(=O)[C@H](CC2CCCC2)n2cnc(C(F)(F)F)c2)nc1`, the Potency result was “inactive”.

In the case of `O=C(O)C1(c2ccc(-c3ccc(Cl)c(Cl)c3)c(F)c2)CC1`, the Potency result is “inactive”.

For `CC[C@@H](Nc1c(Nc2cccc(C(=O)N(C)C)c2O)c(=O)c1=O)c1ccc(C)o1`, the Potency result was “inactive”.

On to `C[C@H]1CC[C@@]2(OC1)O[C@H]1CC3C4CC[C@H]5C[C@@H](O)CC[C@]5(C)C4CC(=O)[C@]3(C)[C@H]1[C@@H]2C` (stereo not given in full), for which the Potency entry is “inactive”.

Regarding `CC1(C)CC[C@]2(C(=O)O[C@@H]3O[C@H](CO)[C@@H](O)[C@H](O)[C@H]3O)CC[C@]3(C)C(=CCC4[C@@]5(C)C[C@H](O)[C@H](O[C@@H]6O[C@H](C(=O)O)[C@@H](O)[C@H](O)[C@H]6O)[C@@](C)(CO)C5CC[C@]43C)C2C1` (stereo not given in full), the Potency entry is “inactive”.

`C#CCCCn1cc(-c2cccc3c2N[C@@H](C)CC(=O)N3)cn1`: the Potency result was “inactive”.

Take `COc1cc(C(CO)C(OC2OC(CO)C(O)C(O)C2O)c2ccc(O)c(OC)c2)ccc1O` (stereo not given): the Potency entry was “inactive”.

For `OC[C@H]1O[C@@H](OCc2ccccc2)[C@H](O[C@@H]2OC[C@@H](O)[C@H](O)[C@H]2O)[C@@H](O)[C@@H]1O`, the Potency result is “inactive”.

As for `COc1ccc(C2(O)c3ccccc3NC(=O)C2OC)cc1` (stereo not given), the Potency entry is “inactive”.

Regarding `C=C1CCC2(OC1)OC1CC3C4CC=C5CC(O)CC(O[C@@H]6OC[C@H](OC(=O)C(O)C(C)CC)[C@H](O)[C@H]6O[C@@H]6O[C@@H](C)[C@H](O)[C@@H](O)[C@H]6O)C5(C)C4CCC3(C)C1C2C` (stereo not given in full), the Potency result was “inactive”.

As to `CSCC1OC(n2cnc3c(N)ncnc32)C(O)C1O` (stereo not given), the Potency result is “inactive”.

Turning to `CC1=CC[C@@]2(C)CC[C@@](O)(C(C)C)[C@@H]2[C@@H](O)C1`, the Potency entry is “inactive”.

With `COc1ccccc1CN[C@H]1CCCN[C@H]1c1ccccc1`, the Potency entry is “inactive”.

Consider `CC(C)c1cc2c(c(O)c1O)[C@@]13CCCC(C)(C)C1[C@@H](O)[C@@H]2OC3=O` (stereo not given in full), for which the Potency entry is “inactive”.

With `C=C[C@]1(C)C[C@@H](OC(=O)CSC2C[C@H]3CC[C@@H](C2)N3C)[C@]2(C)[C@H](C)CC[C@]3(CCC(=O)[C@H]32)[C@@H](C)[C@@H]1O` (stereo not given in full), the Potency result was “inactive”.

`COC(=O)Cn1nc(-c2cccc(OC)c2)c2ccccc21`: the Potency result is “inactive”.

Take `C/C(=C\CCC1(C)C2CC3C(C2)C31C)C(=O)O` (stereo not given): the Potency entry was “inactive”.

With `COc1cc(/C=C/C(=O)O[C@H]2C[C@@H]3C(C(=O)O)=CO[C@@H](O[C@@H]4O[C@H](CO)[C@@H](O)[C@H](O)[C@H]4O)[C@@H]3[C@H]2C)ccc1O`, the Potency entry is “inactive”.

As to `CC1(C)CC[C@]2(C(=O)O[C@@H]3O[C@H](CO)[C@@H](O)[C@H](O)[C@H]3O)CC[C@]3(C)C(=CCC4[C@@]5(C)CC[C@H](O[C@@H]6O[C@H](C(=O)O)[C@@H](O)[C@H](O)[C@H]6OC6OC(CO)C(O)C(O)C6O)C(C)(C)C5CC[C@]43C)[C@@H]2C1` (stereo not given in full), the Potency result was “inactive”.

`CC1=C2CC(O)(C(C)(C)O)C(O[C@@H]3O[C@H](CO)[C@@H](O)[C@H](O)[C@H]3O)CC(C)C2CC1=O` (stereo not given in full): the Potency entry was “inactive”.

As to `CO[C@H]1c2cc(C(C)C)c(O)c(O)c2[C@@]23CCCC(C)(C)C2[C@@H]1OC3=O` (stereo not given in full), the Potency entry is “inactive”.

Consider `C[C@@H]1O[C@@H](O[C@H]2[C@H](O[C@H]3[C@H](O[C@H]4CC[C@@]5(C)C(CC[C@]6(C)C5CC=C5[C@@H]7CC(C)(C)C[C@@H](O)[C@]7(C)CC[C@]56C)[C@@]4(C)CO)O[C@H](C(=O)O)[C@@H](O)[C@@H]3O)O[C@H](C(=O)O)[C@H](O)[C@@H]2O)[C@H](O)[C@H](O)[C@H]1O` (stereo not given in full), for which the Potency entry was “inactive”.

Regarding `COc1cc(C2Oc3c(OC)cc(/C=C/C(=O)OC4CC(O)(C(=O)O)CC(O)C4O)cc3C2CO)ccc1O` (stereo not given), the Potency result is “inactive”.

Turning to `Cc1cc(=O)oc2cc(NC(=O)[C@H](CCC(=O)O)NC(=O)[C@H](CC(C)C)NC(=O)[C@H](CC(C)C)NC(=O)OCc3ccccc3)ccc12` (Cbz-Leu-Leu-Glu-{AMC}), the Potency was 22.7 µM (active).

As to `COC(=O)/C=C/c1ccc(O[C@@H]2O[C@H](CO)[C@@H](O)[C@H](O)[C@H]2O)cc1`, the Potency result was “inactive”.

As to `C[C@H]1[C@H](C)CC[C@]2(C(=O)O)CC[C@]3(C(=O)O)C(=CCC4[C@@]5(C)CC[C@H](O[C@@H]6O[C@@H](C)[C@H](O)[C@@H](O)[C@H]6O)C(C)(C)C5CC[C@]43C)[C@H]12` (stereo not given in full), the Potency result is “inactive”.

Consider `COC(=O)C1(C)CCCC2(C)c3ccc(C(C)C)cc3C(O)C(O)C12` (stereo not given), for which the Potency entry was “inactive”.

For `COc1ccc(/C=C/C(=O)O[C@@H]2[C@@H](OC(C)=O)[C@@H](OC(C)=O)[C@H](O[C@H]3[C@@H]4C=CO[C@@H](O[C@@H]5O[C@H](CO)[C@@H](O)[C@H](O)[C@H]5O)[C@@H]4[C@@]4(CO)O[C@@H]34)O[C@H]2C)cc1`, the Potency entry is “inactive”.

Consider `CN[C@H](CNC(=O)N1CCC[C@@H]([C@@H](OCCNC(=O)OC)c2cccc(Cl)c2)C1)C[C@H]1CCCOC1`, for which the Potency result is “inactive”.

As to `COC(=O)[C@@H](NC(=O)[C@H](CC(C)C)NC(=O)N(Cc1ccccc1)C[C@@H](O)[C@H](Cc1ccccc1)NC(=O)OC(C)(C)C)C(C)C`, the Potency entry was “inactive”.

Turning to `CC(C)C1CCC(CO)=CC1/C=C(\CO)C(=O)OCC1(O)CCC(C(C)C)C2C=C(C(=O)O)COC(=O)C21` (stereo not given), the Potency result was “inactive”.

On to `COc1cncc(C#Cc2ccccn2)c1`, for which the Potency result is “inactive”.

For the compound `CC1(C)C(=O)CCC2(C)C1C(O)C=C1COC(=O)C12O` (stereo not given), the Potency result was “inactive”.

On to `N#Cc1ccc(C2CCCc3cncn32)cc1` (stereo not given), for which the Potency entry is “inactive”.

For `O=C(O)Cc1cn([C@@H]2O[C@H](CO)[C@@H](O)[C@H](O)[C@H]2O[C@@H]2O[C@H](CO)[C@@H](O)[C@H](O)[C@H]2O)c2ccccc12`, the Potency result is “inactive”.

Source of the values: PubChem BioAssay (NCATS).
